Source: PubChem (National Center for Advancing Translational Sciences (NCATS))
Sampled rows, rich in hits. Any-hit rate of the full collection: about 8.3%.
FBPA Giardia inh – Giardia lamblia aldolase inhibition; Potency, µM (titrated, usually from 59.6 µM), for inactives: top-dose activity, negative = inhibition, usual class: inhibitors; A8B2U2; 0.71% of 290,000 active; purified Giardia FBPA; also: potency is read from the fitted curve at half-maximal effect; nearly all actives have a fitted effect of over 55% in size
Target sequence (A8B2U2 whole entry, looked up): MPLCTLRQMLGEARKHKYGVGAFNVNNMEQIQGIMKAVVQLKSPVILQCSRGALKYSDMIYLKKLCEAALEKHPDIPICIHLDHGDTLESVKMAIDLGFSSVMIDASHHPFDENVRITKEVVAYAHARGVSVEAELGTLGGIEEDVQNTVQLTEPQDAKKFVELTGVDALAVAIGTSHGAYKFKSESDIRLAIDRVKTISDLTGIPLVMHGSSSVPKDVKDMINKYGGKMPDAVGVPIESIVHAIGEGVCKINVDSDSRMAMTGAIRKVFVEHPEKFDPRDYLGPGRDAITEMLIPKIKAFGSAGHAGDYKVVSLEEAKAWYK
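Giardia FBPA (40 nM reagent) was preincubated 10 min at RT with compound (up to 57.5 uM final), then substrate plus GAPDH/TPI/NAD/arsenate coupling system with diaphorase/resazurin was added; resorufin fluorescence (525/598 nm) was read after 20 min.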
HCV inhibitor – blocks hepatitis C virus. Huh7.5.1 HCVcc-Cre infection, luciferase reporter, 44 h. Potency, µM (series often up to 41.8 µM), for inactives: at the highest dose activity change, negative = inhibition, actives largely listed as inhibitors. 3.4% of 340,000 active. AID 651820; also: potency is read from the fitted curve at half-maximal effect
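Cells seeded at 1,000/well and cultured 4 h, then compounds added followed by HCVcc-Cre virus (~0.5 moi). After 44 h further culture, luciferase substrate was added, plates held 15 min at room temperature, and luminescence read for 15 sec.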
FMDV antiviral – antivirals against foot and mouth disease virus; 1.2% of 410,000 active; Potency, µM (doses to about 57.9 µM), for the others: top-dose activity change, negative = inhibition, usual class: inhibitors; FMDV antiviral cell-based qHTS; AID 1159524; calls by dose curve; tested in HEK293T cells; also: read-out not given here; potency is read from the fitted curve at half-maximal effect; nearly all actives have a fitted effect of over 45% in size
Marburg entry inh – Marburg virus entry inhibition; 1.8% of 300,000 active; Marburg virus pseudotyped entry inhibition, cell reporter; Potency, µM (doses to about 37.8 µM), for inactives: at the highest dose activity change, negative = inhibition, actives largely listed as inhibitors; calls by dose curve; tested in HEK293 cells; also: potency is read from the fitted curve at half-maximal effect
HCMV inh – blocks human cytomegalovirus replication. HFF cells, HCMV-luciferase reporter, 72 h; hits give low values. activity change, negative = inhibition, % at 57.5 µM. 4.5% of 410,000 active. AID 1259415; in the data active = activity change below about -60%; inconclusive = no clear call, values can overlap the other calls; inactive = above about -39%
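Cell-based, HFFs, 1000 cells/well, 16 h 37C; cpds in DMSO + HCMV-luc, MOI 1 PFU/cell; 72 h 37C; OneGlo luminescence after 5 min RT; norm. to buffer vs Salinomycin 10uM.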
LASV entry inh – Lassa virus entry inhibition; Lassa virus pseudotype entry inhibition, cell reporter; Potency, µM (titrated, usually from 37.9 µM), without a hit: top-dose activity change, negative = inhibition, most hits filed as inhibitors; 1.2% of 300,000 active; AID 540256; calls by dose curve; tested in HEK293 cells; also: potency is read from the fitted curve at half-maximal effect; nearly all actives have a fitted effect of over 50% in size
An asterisk follows results filed as active; ? = inconclusive; nt = no result shown; ! = repeats disagree; [ ] = another dose, or the depositor's remark. Unless noted, calls follow the shape of the dose curve; as a rule, active = well fitted curve in the direction sought with a large enough effect; inconclusive = small, poorly fitted or top-dose-only effect, or another doubt; inactive = no such curve, though single readings can be large; an effect the other way counts as inactive or inconclusive. % is scaled to controls: 0 for no effect and ±100 for the full control effect.

SMILES | FBPA Giardia inh | HCV inhibitor | FMDV antiviral | Marburg entry inh | HCMV inh | LASV entry inh
CCCCN(C)CCNC(=O)c1cn(C)c(=O)c2c1c1ccccc1n2C | -24% | -13% | -10% | 11µM* | 15 | -9%[46.1 µM]
CC(NCc1ccc2c(c1)OCO2)c1ccccc1 (centres undefined) | -19% | 21% | -11% | ? | 54 | -18%[46.1 µM]
CCCn1c(C)nc2c(NC(C)CN(C)C)nc(C)nc21 (centres undefined) | 1% | nt | nt | nt | nt | nt
COc1cc(OC)cc(-c2nnc3n2N=C(c2ccccc2OC)CS3)c1 | -21% | nt | nt | nt | nt | nt
CCCC1C(=O)n2c(nc3ccccc32)N=C1C (centres undefined) | nt | nt | nt | 24% | nt | nt
CC(C)c1ccc(NC(=O)C2(C)Cc3ccccc3C(=O)O2)cc1 (centres undefined) | nt | nt | 25% | 22%[46.1 µM] | 34 | 2%[46.1 µM]
COc1cc(C2C(C(=O)OC(C)C)=C(C)N=C3SCCC(=O)N32)ccc1OCc1ccccc1 (centres undefined) | nt | nt | -17% | ? | -7 | -26%[46.1 µM]
CCC(CO)Oc1cc(NCc2ccccc2)c2ncn(C(C)C)c2c1 (centres undefined) | nt | ? | -11% | nt | ? | nt
CN(C)CCNS(=O)(=O)c1ccc(N2CCN(c3ccc(F)cc3)CC2)c([N+](=O)[O-])c1 | 5% | 10µM* | ? | 18µM* | -76* | ?
O=C(c1cnccn1)N1CCC[C@@]2(CCN(Cc3cc(C(F)(F)F)cc(C(F)(F)F)c3)C2)C1 | 2% | nt | -5% | nt | nt | nt
CCN(CC)C(=O)Cn1c(=O)n(CCCCCC(=O)NCc2ccc(C)cc2)c(=O)c2sccc21 | nt | nt | 1% | 16%[46.1 µM] | -7 | 6%[46.1 µM]
Cc1cccc2c(C(=O)N3CCN(c4ccccn4)CC3)cc(-c3cccc(Br)c3)nc12 | -9% | ? | 25µM* | nt | ? | nt
CC(C)(C)c1ccc(/C=N/NC(=O)Cc2c[nH]c3ccccc23)cc1 | -9% | ? | -10% | 15µM* | 52 | ?
CCc1cccc2c(C(=O)CN3C(=O)NC4(CCCCCC4)C3=O)c[nH]c12 | nt | 2.5µM* | 36% | ? | -87* | ?
CSc1nc2nccc(-c3ccc(Oc4ccccc4)cc3)n2n1 | 0% | 11µM* | -28% | ? | -17 | 16µM*
COC(=O)C1CCN(c2nc3ccccc3nc2[C@@H](C#N)C(=O)NCCc2ccccc2)CC1 | nt | nt | nt | 0% | nt | nt
CCOc1ccc(C(C(=O)NC2CCCC2)N(Cc2ccccc2)C(=O)c2nsc(Cl)c2Cl)cc1 (centres undefined) | -5% | ? | 2% | nt | 6 | nt
O=C(O)CCn1cc(C=C2C(=O)NC(=O)NC2=O)c(-c2ccc(Br)cc2)n1 | 1% | 18% | -2% | ? | -12 | 23%
CCCCS(=O)(=O)N1C2=NC(C(=O)OC)=C(C(=O)OC)[C@@H]3Nc4ccccc4[C@]23C[C@H]1C(=O)OC | 5%[12.9 µM] | nt | nt | nt | nt | nt
Cc1nc(-c2cccc(S(=O)(=O)N3CCC(C(=O)NCc4ccccc4Cl)CC3)c2)no1 | nt | nt | 0% | nt | -9 | 6%[46.1 µM]
Cc1ccccc1C(=O)N1CCc2c(cnc(C)c2CNC(=O)c2ccc3c(c2)OCO3)C1 | nt | nt | -16% | nt | nt | nt
COc1cccc(CNC(=O)Cn2nc(C)c3c(C)n(-c4ccc(C)cc4)nc3c2=O)c1OC | -4% | -10% | ? | nt | ? | nt
Cn1ccnc1SCC(=O)Nc1cccc([N+](=O)[O-])c1 | -2% | 33% | 22% | 23%[46.1 µM] | -7 | 6%
OC(CN1CCOCC1)Cn1cnc2ccccc21 (centres undefined) | 1% | 17% | -5% | ? | 39 | 8%[46.1 µM]
c1ccc(COc2ccc(OCCCCN3CCCCC3)cc2)cc1 | ? | 25µM* | 20% | ? | 39 | -23%
SMILES | FBPA Giardia inh | HCV inhibitor | FMDV antiviral | Marburg entry inh | HCMV inh | LASV entry inh
Cc1c(C(=O)N/N=C/C(C)C)[nH]c2ccc([N+](=O)[O-])cc12 | 5% | -29% | -6% | 13%[46.1 µM] | -75* | ?
O=C(CSc1nc(-c2ccco2)cc(C(F)(F)F)n1)Nc1ccc(C(=O)N2CCOCC2)cc1 | 5% | 10µM* | -23% | ? | -8 | -11%
COc1ccc(C(=O)C2CCCN(C(=O)CCc3scnc3C)C2)c(C)c1 (centres undefined) | ? | ? | -19% | 4%[46.1 µM] | -76* | -22%[46.1 µM]
CCOc1ccc(CCNC(=O)c2ccc(C)c(S(=O)(=O)N3CCOCC3)c2)cc1OCC | nt | 10µM* | 22µM* | ? | -5 | ?
CCCCCCCCCCCCC/C=C/[C@@H](O)[C@H](CO)NCCCCCCCC | -6% | nt | 12%[6.7 µM] | nt | nt | nt
CCCN1C(=O)C2(c3ccccc31)c1c(oc3ccc(F)cc3c1=O)C(=O)N2CCCOC(C)C (centres undefined) | nt | nt | 2% | 15%[46.1 µM] | -17 | 1%[46.1 µM]
O=C(Nc1cccc(Cl)c1)c1ccc2c(c1)SC1=NS(=O)(=O)CCN12 | -5% | -23% | -19% | ? | -79* | ?
CCOc1ccccc1C(=O)N1CCc2cc(OC)c(OC)cc2C1COc1ccc2c(C)cc(=O)oc2c1 (centres undefined) | nt | nt | -25% | ? | -3 | -5%[46.1 µM]
CC(Oc1ccc(Br)cc1)C(=O)NC1CCN(Cc2ccccc2)CC1 (centres undefined) | nt | ? | -28% | 13µM* | -28 | -31%
COc1ccc(NC(=O)c2cc([N+](=O)[O-])ccc2O)cc1 | -22% | ? | 6.3µM* | nt | -102* | nt
CCOC(=O)N1CCN(c2ccc(S(=O)(=O)N(Cc3ccccc3)Cc3ccccc3)cn2)CC1 | -5% | ? | ? | ? | -90* | -26%
CC(=Nc1ccc(O)cc1)c1sc2ccccc2c1O | -6% | 13µM* | 38% | 12%[46.1 µM] | -20 | 5%
Cc1ccc(S(=O)(=O)N2CCN(c3ccc(C(F)(F)F)cc3[N+](=O)[O-])CC2)cc1 | -9% | ? | ? | 8.9µM* | -77* | ?
O=C(N/N=C\c1ccc(CNS(=O)(=O)c2ccc(Cl)cc2)o1)C(=O)Nc1ccc(Oc2ccccc2)cc1 | -1% | 13µM* | 3% | ? | -99* | ?
COc1ccc(N(CC(=O)NCCSc2ccccn2)S(=O)(=O)c2ccc(C)cc2)cc1OC | -5% | -15% | 22% | -22%[46.1 µM] | -60* | -11%[46.1 µM]
O=C(NC1(C(F)(F)F)Oc2ccc(Cl)cc2O1)N1CCC2(CC1)OCCO2 (centres undefined) | ? | ? | -15% | ? | -6 | -25%
COc1cc2c(cc1OC)[C@@H]1O[C@](CCCCN3C(=O)c4ccccc4C3=O)(C2)OC2=C1C(=O)CC(C)(C)C2 | nt | nt | nt | -9%[14.2 µM] | nt | nt
Cc1cc(N2CCC(C)CC2)n2nc(C)c(-c3ccccc3)c2n1 | 14% | -19% | -24% | 8% | 22 | 9%
O=C1C2C3c4ccccc4C(c4ccccc43)C2C(=O)N1c1ccncc1 (centres undefined) | 1% | ? | ? | nt | -64* | nt
CCOC(=O)c1ccc(NC(=O)CN(c2ccc(C)cc2)S(=O)(=O)c2c(C)noc2C)cc1 | nt | nt | -22% | 11µM* | 0 | ?
CCn1c(COc2ccc(Cl)cc2)nnc1SCc1nc2ccccc2[nH]1 | 4% | ? | ? | ? | ? | 0%
COc1cc(/C=C/CN2CCOc3ccc(C(O)c4cccnc4)cc3C2)ccc1O (centres undefined) | nt | nt | -16% | nt | nt | nt
